Screening results: PubChem, Broad Institute
A selection: hits, their analogues and other compounds. The true share with any hit is near 3.9%.
CASP6 VEID inh: human caspase-6 inhibitors, primary screen, biochemical, VEID-R110 fluorescence, single point, set 2; AID 686996, 2013; P55212; purified caspase-6, Z-VEID-R110 cleavage fluorescence; 350,000 compounds, 0.53% hits; inhibition, % at 12.5 µM;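 active means mean inhibition across replicates at least about 35%, with every replicate also reaching that limit, limit read from the data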;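 further: 0% = median of neutral control wells and 100% = no fluorescence left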
Target sequence (P55212 24-179 limits assumed): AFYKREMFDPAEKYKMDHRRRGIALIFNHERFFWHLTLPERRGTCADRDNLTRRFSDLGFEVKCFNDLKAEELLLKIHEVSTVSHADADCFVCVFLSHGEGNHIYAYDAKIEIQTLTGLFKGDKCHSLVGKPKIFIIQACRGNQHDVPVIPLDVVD
Target sequence (P55212 194-293 limits assumed): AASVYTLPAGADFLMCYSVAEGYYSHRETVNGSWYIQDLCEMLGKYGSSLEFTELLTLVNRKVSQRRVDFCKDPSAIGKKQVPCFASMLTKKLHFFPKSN
CDK5 inh: inhibitors of human CDK5/p35 kinase, primary screen, biochemical, single concentration; Cyclin-dependent kinase 5 (Homo sapiens) + Cyclin-dependent kinase 5 activator 1 (Homo …; Recombinant CDK5/p35, ADP-Glo luminescence, 60 min; inhibition, % at 10 µM; 330,000 compounds, 0.01% hits; AID 488839, 2010;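 active means highest replicate inhibition of at least 50% and at least 75% of replicates reaching 50%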;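 further: plate controls were DMSO neutral control for no effect and GW8510 at 10 µM for full effect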
ALR inh: inhibitors of human ALR sulfhydryl oxidase, primary screen, biochemical, H2O2 detection, HRP-luminol luminescence, single point; purified ALR, DTT oxidation; inhibition, % (concentration not given with the values); 290,000 compounds, 3.8% hits; FAD-linked sulfhydryl oxidase ALR (Homo sapiens), P55789;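 active means mean replicate inhibition above about 79%, with every replicate also reaching it, limit read from the data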
Target sequence (P55789 whole entry, looked up): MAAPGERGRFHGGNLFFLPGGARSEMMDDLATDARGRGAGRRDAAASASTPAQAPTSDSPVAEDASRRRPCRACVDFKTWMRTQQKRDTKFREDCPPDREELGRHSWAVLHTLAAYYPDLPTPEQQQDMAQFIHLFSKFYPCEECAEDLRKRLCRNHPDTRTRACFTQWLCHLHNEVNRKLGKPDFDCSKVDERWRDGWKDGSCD
N-glyco inh: increase of ERlucT glycosylation luciferase signal, primary screen, N-linked glycosylation inhibitor project, D54 ERlucT cells, luminescence, set 2. 360,000 compounds, 0.23% hits. D54 ERlucT glycosylation luciferase reporter, 24 h; percent of 100 nM tunicamycin response. reporter increase, % at 12.5 µM. AID 588692, 2011;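 active means mean luciferase reporter signal, scaled so untreated is 0 and the glycosylation-blocking control 100, at or above a set limit in every replicate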;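 further: luciferase carries N-glycosylation sites so blocking glycosylation raises the light; 0% = median of neutral control wells and 100% = median of 100 nM tunicamycin wells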
Mot1-301 SUMO: yeast Mot1-301 growth rescue at high temperature, primary screen, SUMOylation pathway inhibitor project, S. cerevisiae, ATP luminescence, 38.5C; S. cerevisiae Mot1-301 growth rescue; percent above DMSO median, 100 means doubled; growth rescue, % at 18.8 µM; 320,000 compounds, 1% hits; AID 2716, 2010;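 active means every valid replicate shows activation above 250% relative to neutral control wells; inactive means the rest, any valid replicate at or below 250%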;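 further: OY570 slx delta 5 strain wells were the positive control but not used for scaling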
NSD2 inh: NSD2 histone methyltransferase inhibitors, primary screen, biochemical, AlphaScreen, single concentration, set 2 | 310,000 compounds, 0.54% hits | inhibition, % at 12.5 µM | NSD2 peptide methylation, 120 min; in the data active means inhibition above about 50%
* hit, by the source's call; x = no result shown.

SMILES	CASP6 VEID inh	CDK5 inh	ALR inh	N-glyco inh	Mot1-301 SUMO	NSD2 inh
Nc1c(N(CCC2=CCCCC2)C(=O)COc2ccc(F)cc2)c(=O)[nH]c(=O)n1Cc1ccccc1	x	-2	-9	55*	3	0
CCN(CC)P(=O)(c1ccccc1)c1c(C)nc2ccccn12 (configuration not stated)	-1	1	-13	3	276*	0
CCC(=O)N1[C@@H]2c3cccc(=O)n3C[C@@H]2[C@@H](CO)[C@@H]1C(=O)NC1CCCCC1	1	x	x	x	x	x
Cc1cccc(C(=O)Nc2ccc(N3CCN(C(=O)c4ccco4)CC3)cc2)c1	7	2	10	-5	-6	2
O=S(=O)(c1ccc(NC(=S)N2CCN(c3ccc(O)cc3)CC2)cc1)N1CCOCC1	3	0	99*	0	24	-2
C/C=C/c1ccc2c(c1)O[C@@H](CN(C)C(=O)Nc1ccc(C(F)(F)F)cc1)[C@H](C)CN([C@@H](C)CO)S2(=O)=O	1	x	x	x	x	x
Cc1ccc(C(=O)Nc2ccccc2C(=O)N2CCCCC2C)cc1 (configuration not stated)	2	-1	0	-1	-12	0
CC1=C([N+](=O)[O-])C(c2ccc(O)c(O)c2)NC(=O)N1 (configuration not stated)	3	0	99*	0	72	3
O=c1c2ccccc2cnn1Cc1n[nH]c(=S)n1-c1ccccc1	2	-1	27	9	-7	-1
COc1ccc(S(=O)(=O)N(C)C[C@H]2OCCCC[C@H](C)Oc3ccc(NC(=O)c4ccncc4)cc3C(=O)N([C@@H](C)CO)C[C@@H]2C)cc1	2	x	x	x	x	x
OCc1ccccc1-c1nc(NCc2ccccc2)nc2ccsc12	42*	x	x	4	x	-1
C[C@H]1CN([C@@H](C)CO)C(=O)c2cc(NC(=O)NC3CCCCC3)ccc2O[C@@H]1CN(C)Cc1ccncc1	-2	x	x	x	x	x
Cc1noc(C)c1S(=O)(=O)Nc1ccc2c(c1)C(=O)N([C@H](C)CO)C[C@@H](C)[C@H](CN(C)Cc1ccc(C(F)(F)F)cc1)O2	1	x	x	x	x	x
O=C(C[C@@H]1CC[C@@H](NS(=O)(=O)c2ccc(F)cc2)[C@@H](CO)O1)NCCN1CCCCC1	0	x	x	x	x	x
CCCNC(=O)N[C@@H]1C=C[C@@H](CC(=O)NC2CCCCC2)O[C@@H]1CO	22	x	x	x	x	x
CC(C)(C)c1cc(CCC(=O)NCC2CCCO2)cc(C(C)(C)C)c1O (configuration not stated)	5	-2	7	2	298*	0
Cc1ccc(CCNC(=O)C2CCC(=O)N2Cc2ccc(F)cc2)cc1 (configuration not stated)	2	1	-5	1	4	-3
CCCn1c(SC(C)C(=O)NCC2CCCO2)nc2sc3c(c2c1=O)CCC3 (configuration not stated)	7	-2	-8	-1	172	-1
OCCN(CCO)c1ccc2ccccc2c1	0	2	98*	5	-1	23
COc1ccc(-c2cc3c(=O)n(CC(=O)NCCCN4CCN(Cc5ccccc5)CC4)ncn3n2)cc1	40*	-1	-18	-14	-16	-5
CS/C(=C\[N+](=O)[O-])Nc1ccccc1	x	0	80*	0	3	-2
O=C(O)c1cccc(Nc2ccnc(Nc3cccc(C(=O)O)c3)n2)c1	35*	1	x	-1	13	2
C=CCn1c(C)cc(C2=NNC(=Nc3ccc(C)cc3)SC2)c1C	-2	-2	9	-1	-13	-8
CCN(CC)c1ccc(NC(=O)c2ccc(NC(=O)C3CCCO3)cc2)c(C)c1 (configuration not stated)	x	0	99*	0	-23	x
C[C@H](NC(=O)C[C@@H]1C[C@H]2c3cc(NC(=O)NC4CCCCC4)ccc3O[C@H]2[C@H](CO)O1)c1ccccc1	1	x	x	x	x	x
SMILES	CASP6 VEID inh	CDK5 inh	ALR inh	N-glyco inh	Mot1-301 SUMO	NSD2 inh
CCN(CC)CCN1C(=O)c2ccccc2NC1c1ccc(N(C)C)cc1 (configuration not stated)	x	2	48	7	11	11
COCCNC(=O)C[C@H]1CC[C@@H]2[C@H](COc3ccc(NC(=O)c4cc(C)on4)cc3C(=O)N2C)O1	-3	x	x	x	x	x
COc1ccccc1-c1n[nH]c(=S)n1N	0	1	-3	1	19	-3
CS(=O)(=O)Nc1ccc2c(c1)[C@H]1C[C@@H](CC(=O)NCc3ccccc3F)O[C@H](CO)[C@H]1O2	1	x	x	x	x	x
Cc1cccc(C(=O)N2CCc3cc(-c4nc(NC(=O)Cn5nnc6ccccc6c5=O)sc4C)ccc32)c1	x	x	x	x	378*	x
COc1cc(/C=C/CN2CCC(CO)(CC3CCCCO3)CC2)ccc1O (configuration not stated)	-3	-2	92*	-1	-5	3
COc1cc(/C=C2/SC(=S)N(CC(=O)O)C2=O)ccc1OC(=O)c1cccs1	5	1	x	-2	3	8
COc1cccc(-c2ccc([C@@H]3[C@H]4CN(C(=O)CN5CCOCC5)CC(=O)N4[C@H]3CO)cc2)c1	2	x	x	x	x	x
C=CCNC(=S)Nc1sc2c(c1C(N)=O)CCCC2	1	x	98*	2	11	5
COc1cccc(NC(=O)CSc2nc3c(sc4ccccc43)c(=O)n2CCCN2CCCC2)c1	-11	-1	97*	-7	12	6
CN1C(=O)c2cc(NC(=O)c3ccc(F)cc3)ccc2OC[C@H]2O[C@H](CC(=O)O)CC[C@H]21	6	x	x	x	x	x
O=C(CCN1CCCCC1)NCC[C@@H]1CC[C@H](NC(=O)C2CCOCC2)[C@@H](CO)O1	-1	x	x	x	x	x
O=C(CSc1nc2ccccc2c(=O)n1-c1ccc(F)c(Cl)c1)Nc1cccc(S(=O)(=O)N2CCOCC2)c1	-1	-7	98*	-3	9	0
CCCC(=O)Nc1ccc2c(c1)C(=O)N(C)[C@H]1CC[C@@H](CC(=O)NCc3ccccc3)O[C@H]1CO2	-2	x	x	x	x	x
O=C(O)c1ccc2c(c1)C(=O)N(c1ccc(Nc3ccccc3)cc1)C2=O	6	-1	98*	0	-9	3
CN(C)CC(=O)N[C@H]1CC[C@@H](CCn2cc(CN(C)C)nn2)O[C@@H]1CO	-3	x	x	x	x	x
Cn1c(SCc2ccc(Br)cc2)nc2c(c1=O)SCC2	-2	1	98*	-3	65	7
S=c1[nH]nc(Cc2cccc3ccccc23)n1-c1ccccc1	x	2	90*	3	-16	1
CCc1c(O)nc(SCC(=O)c2ccccc2)n(-c2ccccc2)c1=O	2	-1	99*	0	15	-5
CN(C)c1ccc(/C=N/Nc2ccc(-n3ccnc3)nn2)cc1	x	0	94*	0	498	8
